Assay results published in PubChem BioAssay AID1159580 (chemical genetic matrix, 2015).
Screen size: about 5,500 compounds; about 2,000 (36%) were called active. Inconclusive results (about 18%) are left out. The list shows a part of the results. A number with no mark means an inactive call. No stated cut-off is given here; in the data, active means normalized growth mostly below about 0.91 (no sharp cut-off); inconclusive means no clear call, values can overlap the other calls; inactive means mostly above about 0.92.

Assay: chemical genetic growth profiling, strain panel (AID 1159580);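 further: tested at 20 µM; growth read once vehicle control cultures reached saturation at 30 °C; 1 = growth at the plate median or of vehicle wells; lower values mean less growth of the strain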
Details: S. cerevisiae deletion strains, growth OD

Structure (SMILES): CC(=O)O[C@H]1CC[C@@]2(C)C(=CCC3C2CC[C@]2(C)C(=O)CCC32)C1 (stereo partly drawn)
- normalized growth (locus YAL013W, strain DEP1, active compounds read low): 0.775 (active)
- normalized growth (locus YAL021C, strain ccr4, active compounds read low): 0.877 (active)
- normalized growth (locus YAL026C, strain drs2, active compounds read low): 0.6 (active)
- normalized growth (locus YAL030W, strain snc1, active compounds read low): 1.02
- normalized growth (locus YBL061C, strain skt5, active compounds read low): 1.02
- normalized growth (locus YBR009C, strain hhf1, active compounds read low): 0.908
- normalized growth (locus YBR021W, strain FUR4, active compounds read low): 0.833 (active)
- normalized growth (locus YBR023C, strain chs3, active compounds read low): 0.961
- normalized growth (locus YBR171W, strain sec66, active compounds read low): 1.02
- normalized growth (locus YBR229C, strain ROT2, active compounds read low): 1
- normalized growth (locus YBR231C, strain swc5, active compounds read low): 1.04
- normalized growth (locus YBR279W, strain paf1, active compounds read low): 0.975
- normalized growth (locus YCL011C, strain gbp2, active compounds read low): 0.912
- normalized growth (locus YCL016C, strain dcc1, active compounds read low): 0.917
- normalized growth (locus YCL029C, strain bik1, active compounds read low): 0.895 (active)
- normalized growth (locus YCL069W, strain vba3, active compounds read low): 0.951
- normalized growth (locus YCR088W, strain abp1, active compounds read low): 1.05
- normalized growth (locus YDL005C, strain med2, active compounds read low): 1.02
- normalized growth (locus YDL035C, strain GPR1, active compounds read low): 0.686 (active)
- normalized growth (locus YDL040C, strain nat1, active compounds read low): 1.03
- normalized growth (locus YDL074C, strain BRE1, active compounds read low): 0.612 (active)
- normalized growth (locus YDL101C, strain DUN1, active compounds read low): 0.981
- normalized growth (locus YDL185W, strain tfp1, active compounds read low): 1.01
- normalized growth (locus YDL192W, strain arf1, active compounds read low): 1.01
- normalized growth (locus YDR001C, strain nth1, active compounds read low): 1.04
- normalized growth (locus YDR069C, strain doa4, active compounds read low): 1.02
- normalized growth (locus YDR101C, strain arx1, active compounds read low): 0.932
- normalized growth (locus YDR137W, strain rgp1, active compounds read low): 0.568 (active)
- normalized growth (locus YDR159W, strain sac3, active compounds read low): 1.01
- normalized growth (locus YDR162C, strain NBP2, active compounds read low): 0.596 (active)
- normalized growth (locus YDR195W, strain ref2): 1.3 [resistant] (active)
- normalized growth (locus YDR297W, strain sur2, active compounds read low): 0.99
- normalized growth (locus YDR318W, strain mcm21, active compounds read low): 0.844 (active)
- normalized growth (locus YDR334W, strain swr1, active compounds read low): 1.06
- normalized growth (locus YDR335W, strain msn5, active compounds read low): 0.937
- normalized growth (locus YDR388W, active compounds read low): 1.02
- normalized growth (locus YDR392W, strain spt3, active compounds read low): 0.43 (active)
- normalized growth (locus YDR502C, strain sam2, active compounds read low): 0.843 (active)
- normalized growth (locus YEL003W, strain gim4, active compounds read low): 0.942
- normalized growth (locus YEL037C, strain rad23, active compounds read low): 0.994
- normalized growth (locus YEL061C, strain CIN8 (second series), active compounds read low): 1.02
- normalized growth (locus YEL061C, strain CIN8, active compounds read low): 0.928
- normalized growth (locus YER015W, strain faa2, active compounds read low): 0.948
- normalized growth (locus YER016W, strain bim1, active compounds read low): 1.02
- normalized growth (locus YER110C, active compounds read low): 1.03
- normalized growth (locus YER111C, strain swi4, active compounds read low): 1.03
- normalized growth (locus YER155C, strain BEM2 (second series), active compounds read low): 0.991
- normalized growth (locus YER155C, strain BEM2, active compounds read low): 0.752 (active)
- normalized growth (locus YER167W, strain BCK2, active compounds read low): 0.892 (active)
- normalized growth (locus YFR010W, strain ubp6, active compounds read low): 0.96
- normalized growth (locus YGL078C, strain dbp3, active compounds read low): 0.979
- normalized growth (locus YGL086W, strain mad1, active compounds read low): 0.884 (active)
- normalized growth (locus YGL167C, strain pmr1, active compounds read low): 1.02
- normalized growth (locus YGL173C, strain kem1, active compounds read low): 1
- normalized growth (locus YGL227W, strain vid30, active compounds read low): 1.04
- normalized growth (locus YGL240W, strain doc1, active compounds read low): 1.02
- normalized growth (locus YGL248W, strain PDE1, active compounds read low): 0.721 (active)
- normalized growth (locus YGL253W, strain hxk2, active compounds read low): 0.939
- normalized growth (locus YGR135W, strain pre9, active compounds read low): 0.884 (active)
- normalized growth (locus YGR229C, strain SMI1, active compounds read low): 0.813
- normalized growth (locus YGR252W, strain gcn5, active compounds read low): 0.81
- normalized growth (locus YHR013C, strain ard1, active compounds read low): 0.966
- normalized growth (locus YHR027C, strain rpn1, active compounds read low): 1.02
- normalized growth (locus YHR030C, strain SLT2, active compounds read low): 0.779 (active)
- normalized growth (locus YHR079C, strain IRE1 (second series), active compounds read low): 0.962
- normalized growth (locus YHR094C, strain hxt1, active compounds read low): 1.04
- normalized growth (locus YHR129C, strain ARP1, active compounds read low): 0.788 (active)
- normalized growth (locus YHR142W, strain chs7, active compounds read low): 0.877
- normalized growth (locus YHR200W, strain rpn10, active compounds read low): 0.961
- normalized growth (locus YIL066C, strain RNR3, active compounds read low): 0.812 (active)
- normalized growth (locus YIL073C, strain SPO22, active compounds read low): 0.679
- normalized growth (locus YIL125W, strain kgd1, active compounds read low): 1
- normalized growth (locus YIR030C, strain dcg1, active compounds read low): 1.02
- normalized growth (locus YJL092W, strain hpr5, active compounds read low): 1
- normalized growth (locus YJL095W, strain BCK1 (second series), active compounds read low): 1.01
- normalized growth (locus YJL095W, strain BCK1, active compounds read low): 0.433 (active)
- normalized growth (locus YJL115W, strain asf1, active compounds read low): 1.05
- normalized growth (locus YJL129C, strain trk1, active compounds read low): 0.939
- normalized growth (locus YJL134W, strain LCB3, active compounds read low): 1.02
- normalized growth (locus YJL154C, strain vps35, active compounds read low): 1.03
- normalized growth (locus YJL164C, strain tpk1, active compounds read low): 0.906 (active)
- normalized growth (locus YJL166W, strain qcr8, active compounds read low): 0.903
- normalized growth (locus YJL168C, strain set2, active compounds read low): 1.02
- normalized growth (locus YJL187C, strain SWE1 (second series), active compounds read low): 0.887
- normalized growth (locus YJR043C, strain POL32, active compounds read low): 0.857
- normalized growth (locus YJR075W, strain HOC1, active compounds read low): 0.887
- normalized growth (locus YKL009W, strain mrt4, active compounds read low): 0.938
- normalized growth (locus YKL068W, active compounds read low): 1.03
- normalized growth (locus YKL085W, strain MDH1 (second series), active compounds read low): 0.964
- normalized growth (locus YKL085W, strain MDH1, active compounds read low): 0.964
- normalized growth (locus YKL160W, strain elf1, active compounds read low): 0.906
- normalized growth (locus YKL190W, strain CNB1, active compounds read low): 0.945
- normalized growth (locus YKR001C, strain vps1, active compounds read low): 0.961
- normalized growth (locus YKR026C, strain gcn3, active compounds read low): 1.05
- normalized growth (locus YKR091W, strain srl3, active compounds read low): 1.03
- normalized growth (locus YLL001W, strain dnm1, active compounds read low): 0.918
- normalized growth (locus YLL026W, active compounds read low): 1.02
- normalized growth (locus YLL041C, strain sdh2, active compounds read low): 1.03
- normalized growth (locus YLR027C, strain aat2, active compounds read low): 0.954
- normalized growth (locus YLR039C, strain RIC1, active compounds read low): 0.403 (active)
- normalized growth (locus YLR058C, strain SHM2, active compounds read low): 0.892
- normalized growth (locus YLR102C, strain apc9, active compounds read low): 1.04
- normalized growth (locus YLR221C, strain rsa3, active compounds read low): 0.966
- normalized growth (locus YLR258W, strain gsy2, active compounds read low): 0.952
- normalized growth (locus YLR262C, strain YPT6 (second series), active compounds read low): 0.514 (active)
- normalized growth (locus YLR262C, strain YPT6, active compounds read low): 0.413 (active)
- normalized growth (locus YLR268W, strain sec22, active compounds read low): 0.887
- normalized growth (locus YLR320W, strain mms22, active compounds read low): 0.846 (active)
- normalized growth (locus YLR330W, strain CHS5, active compounds read low): 0.814 (active)
- normalized growth (locus YLR342W, strain FKS1 (second series), active compounds read low): 0.742 (active)
- normalized growth (locus YLR342W, strain FKS1, active compounds read low): 0.976
- normalized growth (locus YLR357W, strain rsc2, active compounds read low): 1.1
- normalized growth (locus YLR370C, strain arc18, active compounds read low): 1.01
- normalized growth (locus YLR371W, strain rom2, active compounds read low): 1.02
- normalized growth (locus YLR384C, strain iki3, active compounds read low): 1.03
- normalized growth (locus YLR418C, strain cdc73, active compounds read low): 0.698 (active)
- normalized growth (locus YML016C, strain PPZ1, active compounds read low): 0.947
- normalized growth (locus YML032C, strain rad52, active compounds read low): 0.866 (active)
- normalized growth (locus YML120C, strain ndi1, active compounds read low): 0.928
- normalized growth (locus YML124C, strain tub3, active compounds read low): 1.03
- normalized growth (locus YMR058W, strain fet3, active compounds read low): 0.988
- normalized growth (locus YMR078C, strain ctf18, active compounds read low): 1.01
- normalized growth (locus YMR125W, strain sto1, active compounds read low): 1.05
- normalized growth (locus YMR129W, active compounds read low): 1.03
- normalized growth (locus YMR205C, strain PFK2, active compounds read low): 0.876
- normalized growth (locus YMR223W, strain ubp8, active compounds read low): 0.878 (active)
- normalized growth (locus YMR231W, strain pep5, active compounds read low): 1.01
- normalized growth (locus YMR263W, strain SAP30, active compounds read low): 0.943
- normalized growth (locus YMR307W, strain GAS1, active compounds read low): 0.865
- normalized growth (locus YNL067W, strain RPL9B, active compounds read low): 0.887
- normalized growth (locus YNL071W, strain lat1, active compounds read low): 0.758 (active)
- normalized growth (locus YNL209W, strain ssb2, active compounds read low): 0.942
- normalized growth (locus YNL233W, strain BNI4, active compounds read low): 0.724 (active)
- normalized growth (locus YNL248C, strain rpa49, active compounds read low): 0.98
- normalized growth (locus YNL250W, strain rad50, active compounds read low): 0.914
- normalized growth (locus YNL271C, strain bni1, active compounds read low): 0.965
- normalized growth (locus YNL298W, strain CLA4, active compounds read low): 0.859 (active)
- normalized growth (locus YNL307C, strain MCK1, active compounds read low): 0.516 (active)
- normalized growth (locus YNL322C, strain KRE1 (second series), active compounds read low): 1.04
- normalized growth (locus YNR049C, strain mso1, active compounds read low): 1.04
- normalized growth (locus YNR052C, strain pop2, active compounds read low): 0.85 (active)
- normalized growth (locus YOL012C, strain htz1): 1.72
- normalized growth (locus YOL147C, strain pex11, active compounds read low): 0.92 (active)
- normalized growth (locus YOR001W, strain rrp6, active compounds read low): 0.969
- normalized growth (locus YOR061W, strain CKA2, active compounds read low): 0.89
- normalized growth (locus YOR069W, strain VPS5, active compounds read low): 0.988
- normalized growth (locus YOR070C, strain gyp1, active compounds read low): 0.937
- normalized growth (locus YOR080W, strain dia2, active compounds read low): 1
- normalized growth (locus YOR083W, strain WHI5, active compounds read low): 0.903
- normalized growth (locus YOR106W, strain vam3, active compounds read low): 0.883
- normalized growth (locus YOR136W, strain idh2, active compounds read low): 0.95
- normalized growth (locus YOR144C, strain elg1, active compounds read low): 0.989
- normalized growth (locus YOR184W, strain ser1, active compounds read low): 0.477 (active)
- normalized growth (locus YOR265W, strain rbl2, active compounds read low): 0.973
- normalized growth (locus YOR270C, strain vph1, active compounds read low): 1.05
- normalized growth (locus YOR290C, strain snf2, active compounds read low): 0.881
- normalized growth (locus YOR316C, strain cot1, active compounds read low): 1.02
- normalized growth (locus YPL051W, strain arl3, active compounds read low): 0.953
- normalized growth (locus YPL055C, strain LGE1, active compounds read low): 0.594 (active)
- normalized growth (locus YPL078C, strain atp4, active compounds read low): 0.891 (active)
- normalized growth (locus YPL106C, strain sse1, active compounds read low): 1.22 [resistant] (active)
- normalized growth (locus YPL240C, strain hsp82, active compounds read low): 0.983
- normalized growth (locus YPL241C, strain CIN2, active compounds read low): 1
- normalized growth (locus YPR119W, strain clb2, active compounds read low): 1.04
- normalized growth (locus YPR141C, strain kar3, active compounds read low): 1.04
- normalized growth (locus YPR163C, strain tif3, active compounds read low): 0.941
- normalized growth (locus YPR167C, strain met16, active compounds read low): 0.97
- normalized growth (strain wtn01, active compounds read low): 0.848 (active)
